From PubChem BioAssay
Active and inactive are the calls of the source.

Experiments:
[1] = tested on: PRMT1 (protein arginine N-methyltransferase 1); assay: small molecules binding arginine methyltransferase PRMT1 – biochemical, small-molecule microarray, 635 nm fluorescence, primary screen (AID 1088); settings: higher = more signal;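 note: binding of Prmt1 protein to compounds spotted on small-molecule microarray slides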
[2] = growth effects on S. cerevisiae YJM789 – YJM789 clinical isolate, OD600, 24 h, basal, primary screen (AID 1089); settings: higher = more signal, called active from +8 up or from −8 down;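 note: growth of clinical yeast isolate S. cerevisiae YJM 789 seeded 1000 cells per well; test concentration not given here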
[3] = S. pombe growth modifiers, basal conditions – strain 972, OD600, 24 h, no modulator, primary screen (AID 1090);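 note: basal condition with compound alone and no growth modifier present; test concentration not given here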; settings: S. pombe 972 growth, higher = more signal, called active from +8 up or from −8 down
[4] = budding yeast growth modifiers under rapamycin – strain BY4716, OD600, 96 h, primary screen (AID 1091); note: test concentration not given here; settings: S. cerevisiae BY4716 + rapamycin, higher = more signal, called active from +8 up or from −8 down
[5] = target: Torsin-1A-interacting protein 2 (Homo sapiens) (UniProt Q8NFQ8); assay: small molecules binding lysate-expressed LULL1 – cell lysate, human LULL1 lysate, 635/667 nm fluorescence, primary screen (AID 1092); settings: small-molecule microarray, hLULL1 lysate binding, 635 nm fluorescence; higher = more signal;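 note: probe is lysate of COS7 cells overexpressing human LULL1; score merges per-feature 667 nm fluorescence with signal-to-noise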
Chain of Torsin-1A-interacting protein 2 (Homo sapiens) (Q8NFQ8 whole entry, looked up): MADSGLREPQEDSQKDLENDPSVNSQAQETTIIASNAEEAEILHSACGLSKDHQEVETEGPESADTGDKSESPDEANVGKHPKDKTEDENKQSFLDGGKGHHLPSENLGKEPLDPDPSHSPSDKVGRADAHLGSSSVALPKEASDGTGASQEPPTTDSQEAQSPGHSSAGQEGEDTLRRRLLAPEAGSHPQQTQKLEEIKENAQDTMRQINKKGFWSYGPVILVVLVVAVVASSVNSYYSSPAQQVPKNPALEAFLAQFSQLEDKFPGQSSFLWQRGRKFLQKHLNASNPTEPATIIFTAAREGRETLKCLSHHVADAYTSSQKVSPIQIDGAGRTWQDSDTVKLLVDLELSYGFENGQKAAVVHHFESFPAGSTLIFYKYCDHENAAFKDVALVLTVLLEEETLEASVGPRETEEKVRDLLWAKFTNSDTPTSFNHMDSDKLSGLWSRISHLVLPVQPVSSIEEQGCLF

[6] = optical density change of DRC41 E. coli – strain DRC41, OD650, 24 h, E. coli filamentation project, primary screen (AID 1093);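 note: MC1000 strain lacking acrAB efflux and sulA so SOS filamentation is blocked; test concentration not given here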; settings: E. coli DRC41 growth, higher = more signal, called active from +8 up or from −8 down
[7] = probe aLefty2 binding to arrayed compounds – biochemical, biotinylated probe, 635/667 nm fluorescence, primary screen (AID 1094); settings: small-molecule microarray, higher = more signal;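 note: score merges spot fluorescence near 667 nm with spot signal-to-noise ratio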
[8] = tested on: Noggin (protein binding on small-molecule microarray); assay: small molecules binding Noggin protein – biochemical, 635/667 nm fluorescence, primary screen (AID 1095); settings: 635 nm fluorescence, higher = more signal;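 note: score merges 667 nm feature fluorescence with signal to noise over triplicate slides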
[9] = target: Neurogenic locus notch homolog protein 3 (Homo sapiens) (UniProt Q9UM47); assay: small molecules binding NOTCH3 protein – biochemical, 635/667 nm fluorescence, primary screen (AID 1096); settings: small-molecule microarray, 635 nm fluorescence, higher = more signal
Chain of Neurogenic locus notch homolog protein 3 (Homo sapiens) (Q9UM47 whole entry, looked up): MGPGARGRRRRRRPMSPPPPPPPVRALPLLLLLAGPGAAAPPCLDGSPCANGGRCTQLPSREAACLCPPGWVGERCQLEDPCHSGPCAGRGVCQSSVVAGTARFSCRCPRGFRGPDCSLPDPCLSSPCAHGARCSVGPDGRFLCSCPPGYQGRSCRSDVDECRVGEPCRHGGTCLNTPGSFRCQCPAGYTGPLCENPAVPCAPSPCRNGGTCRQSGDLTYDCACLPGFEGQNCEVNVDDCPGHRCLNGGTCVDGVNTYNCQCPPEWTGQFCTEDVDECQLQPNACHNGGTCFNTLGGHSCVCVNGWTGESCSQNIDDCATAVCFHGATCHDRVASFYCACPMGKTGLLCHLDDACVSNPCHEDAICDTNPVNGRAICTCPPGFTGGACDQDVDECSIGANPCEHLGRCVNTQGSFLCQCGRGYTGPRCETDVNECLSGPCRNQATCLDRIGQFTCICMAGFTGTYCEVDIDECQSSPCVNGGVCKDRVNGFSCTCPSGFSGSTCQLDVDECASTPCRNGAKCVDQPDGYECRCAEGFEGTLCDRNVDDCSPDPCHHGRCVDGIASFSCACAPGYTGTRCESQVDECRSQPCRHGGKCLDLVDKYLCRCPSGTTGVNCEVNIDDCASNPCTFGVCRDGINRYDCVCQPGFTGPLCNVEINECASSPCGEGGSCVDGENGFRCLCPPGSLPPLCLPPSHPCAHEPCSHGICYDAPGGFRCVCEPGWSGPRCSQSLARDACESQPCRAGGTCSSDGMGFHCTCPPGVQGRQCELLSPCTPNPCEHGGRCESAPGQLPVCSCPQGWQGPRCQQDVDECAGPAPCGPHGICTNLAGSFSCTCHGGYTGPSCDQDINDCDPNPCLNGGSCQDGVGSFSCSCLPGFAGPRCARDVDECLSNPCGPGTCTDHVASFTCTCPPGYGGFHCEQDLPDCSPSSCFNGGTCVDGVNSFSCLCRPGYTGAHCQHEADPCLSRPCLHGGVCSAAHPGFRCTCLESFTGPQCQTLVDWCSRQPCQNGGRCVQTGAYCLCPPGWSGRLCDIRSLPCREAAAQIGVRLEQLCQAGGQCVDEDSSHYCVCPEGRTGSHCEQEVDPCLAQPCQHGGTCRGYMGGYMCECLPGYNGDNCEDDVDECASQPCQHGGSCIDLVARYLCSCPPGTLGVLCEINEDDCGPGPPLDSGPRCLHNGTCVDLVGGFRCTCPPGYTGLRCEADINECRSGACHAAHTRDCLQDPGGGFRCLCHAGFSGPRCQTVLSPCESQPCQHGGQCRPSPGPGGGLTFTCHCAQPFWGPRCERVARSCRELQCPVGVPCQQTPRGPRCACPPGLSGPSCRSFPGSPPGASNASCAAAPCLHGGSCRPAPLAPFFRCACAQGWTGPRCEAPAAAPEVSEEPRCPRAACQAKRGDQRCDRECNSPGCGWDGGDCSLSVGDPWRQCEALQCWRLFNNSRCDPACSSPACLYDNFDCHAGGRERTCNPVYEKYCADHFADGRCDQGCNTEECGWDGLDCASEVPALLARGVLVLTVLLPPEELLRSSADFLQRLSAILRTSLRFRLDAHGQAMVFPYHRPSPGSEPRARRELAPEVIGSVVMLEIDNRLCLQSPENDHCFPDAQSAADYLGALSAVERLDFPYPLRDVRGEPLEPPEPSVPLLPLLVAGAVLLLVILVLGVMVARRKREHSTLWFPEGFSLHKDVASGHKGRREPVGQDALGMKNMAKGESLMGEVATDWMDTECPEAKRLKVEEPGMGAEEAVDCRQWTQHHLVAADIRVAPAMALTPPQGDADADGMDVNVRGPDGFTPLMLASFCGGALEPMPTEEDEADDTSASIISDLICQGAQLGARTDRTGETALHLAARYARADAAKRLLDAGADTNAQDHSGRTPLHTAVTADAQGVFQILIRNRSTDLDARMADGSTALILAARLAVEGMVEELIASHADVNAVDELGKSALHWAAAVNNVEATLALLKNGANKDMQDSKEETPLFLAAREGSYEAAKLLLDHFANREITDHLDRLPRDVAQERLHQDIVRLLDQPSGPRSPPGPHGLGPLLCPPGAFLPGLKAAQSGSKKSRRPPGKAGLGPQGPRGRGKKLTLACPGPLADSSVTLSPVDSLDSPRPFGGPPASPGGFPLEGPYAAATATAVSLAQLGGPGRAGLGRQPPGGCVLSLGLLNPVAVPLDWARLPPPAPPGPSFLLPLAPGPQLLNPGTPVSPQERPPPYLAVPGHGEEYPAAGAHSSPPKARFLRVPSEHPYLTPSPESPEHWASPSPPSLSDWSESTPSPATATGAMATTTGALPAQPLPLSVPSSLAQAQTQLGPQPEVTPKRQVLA

[10] = probe aEGFR binding to arrayed compounds – biochemical, biotinylated probe, 635/667 nm fluorescence, primary screen (AID 1097); settings: small-molecule microarray, higher = more signal;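 note: probe is a biotinylated anti-EGFR antibody binding compounds printed on slides; score combines fluorescence near 667 nm and signal to noise of each spot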

| SMILES | composite z-score [1] | z-score [2] | z-score [3] | z-score [4] | composite z-score [5] | z-score [6] | composite z-score [7] | composite z-score [8] | composite z-score [9] | composite z-score [10] |
| --- | --- | --- | --- | --- | --- | --- | --- | --- | --- | --- |
| CN(C)CCCC[C@@H]1NC(=O)[C@H]2C[C@@H](C(=O)NCCCCCCN)[C@@H](c3ccc(O)cc3)N2C1=O | 1.57 | 0.307 (inactive) | -0.235 (inactive) | -0.447 (inactive) | 3.08 | 0.278 (inactive) | 1.14 | 1.84 | 1.15 | 0.566 |
| CCCCCN1CC=CC23O[C@@H]4/C=C\CCC(C)OC(=O)C4[C@H]2C(=O)N(C(C)CO)[C@@H]3C1=O (stereo not given in full) | 1.09 | 0.255 (inactive) | 0.117 (inactive) | -0.562 (inactive) | 2.37 | 0.123 (inactive) | -0.238 | 0.0805 | 0.385 | -0.168 |
| O=C(c1ccccc1)N1C(=O)[C@@]2(Cc3ccccc31)N=C(c1ccc(OCCCO)cc1)O[C@H]2c1ccccc1 | 1.55 | -0.26 (inactive) | -1.23 (inactive) | 1.74 (inactive) | 2.59 | 0.0877 (inactive) | 0.384 | 0.487 | 1.09 | 0.291 |
| Cc1ccc([C@@H]2C[C@@H](Sc3ccccc3)[C@H](C(=O)O)CN2S(=O)(=O)c2ccc(C)cc2)cc1 | 1.54 | -0.337 (inactive) | 0.565 (inactive) | -0.787 (inactive) | 3.53 | -0.773 (inactive) | 0.141 | 0.339 | 1.08 | 0.0082 |
| CN(C)CCCCCCNC(=O)[C@H]1C[C@H]2C(=O)N[C@@H](CCCCN)C(=O)N2[C@H]1c1cccc(OCCO)c1 | 1.56 | -0.871 (inactive) | -9.2 (active) | -0.622 (inactive) | 4.65 | -0.15 (inactive) | 1.76 | 2.06 | 1.01 | 1.12 |
| O=C1NC(=O)C2C1C=CC(C(O)c1cc(C(F)(F)F)cc(C(F)(F)F)c1)N2Nc1ccccn1 (stereo not given) | 0.463 | 0.307 (inactive) | 1.19 (inactive) | -0.697 (inactive) | 1.21 | -1.02 (inactive) | 0.05 | 0.159 | 0.429 | -0.129 |
| COc1ccc(C#Cc2ccc3c(c2)[C@]2(C(=O)N3)[C@H](C(=O)NC[C@H](O)c3ccccc3)[C@H]3C(=O)O[C@H](c4ccccc4)[C@H](c4ccccc4)N3[C@@H]2c2ccc(O)cc2)cc1 | 1.55 | 2.26 (inactive) | 0.984 (inactive) | 2.2 (inactive) | 2.98 | -0.0198 (inactive) | 0.0078 | 0.904 | 0.729 | 0.0996 |
| COc1ccccc1CN1C(=O)c2ccccc2[C@@H](C(=O)NC2CC2)[C@@H]1c1ccc(CO)cc1 | 1.54 | 0.827 (inactive) | -0.392 (inactive) | 0.344 (inactive) | 2.28 | 0.772 (inactive) | 0.488 | 1.47 | 1.06 | 0.194 |
| CC(C)[Si]1(C(C)C)O[C@@H](c2ccccc2)c2cc(-c3ccc(-c4ccc(Cl)c(Cl)c4)o3)nc(-c3ccccc3)c21 | 0.985 | -0.585 (inactive) | -0.764 (inactive) | 0.167 (inactive) | 1.22 | -1.22 (inactive) | -0.0809 | -0.262 | 0.123 | -0.108 |
| CC1(C)[C@@H]2CC(C(O)C3C=CC4C(=O)N(Cc5ccccc5)C(=O)C4N3n3cnnc3)=C[C@H]1C2 (stereo not given in full) | 1.29 | 0.0365 (inactive) | 1.57 (inactive) | 1.38 (inactive) | 3.12 | -0.117 (inactive) | 0.104 | 0.458 | 0.791 | 0.0564 |
| C[N+](C)(C)CCCC[C@@H]1NC(=O)[C@H]2C[C@@H](C(=O)NCCCCCCNC(=O)CS)[C@@H](c3cccc(OCCO)c3)N2C1=O | -0.452 | -0.173 (inactive) | 0.532 (inactive) | -0.0564 (inactive) | 2.01 | 0.154 (inactive) | -0.0766 | -0.33 | -0.837 | -0.268 |
| C=C(CCCC)/C(=C/C[C@H](OC(=O)c1ccncc1)c1ccccc1OCCO)c1cnc2ccccc2c1 | 1.55 | -1.73 (inactive) | -1.14 (inactive) | 3.47 (inactive) | 1.34 | -0.0552 (inactive) | -0.217 | 1.27 | 1.13 | -0.111 |
| COCCOC(=O)N1C(=O)[C@@]2(c3cc(C#CC4(O)CCCCCC4)ccc31)[C@H](c1ccccc1OCCO)N1[C@H](c3ccccc3)[C@H](c3ccccc3)OC(=O)[C@H]1[C@@H]2C(=O)N1CCN(c2ncccn2)CC1 | 1.55 | 2.46 (inactive) | 1.5 (inactive) | 6.01 (inactive) | 2.73 | 1.02 (inactive) | 0.028 | 0.574 | 0.959 | 0.219 |
| O=C(c1ccccc1)N1C(=O)[C@]2(COC(c3ccc(OCCCO)cc3)=N2)Cc2ccccc21 | 1.53 | -1.84 (inactive) | 0.901 (inactive) | 4.51 (inactive) | 3.17 | -0.178 (inactive) | 0.133 | 0.722 | 1.15 | -0.0989 |
| CC(C)c1ccc(NN2C(C(O)c3ccc(B(O)O)cc3)C=CC3C(=O)N(c4ccccc4)C(=O)C32)cc1 (stereo not given) | 0.815 | 0.0686 (inactive) | -4.4 (inactive) | 0.617 (inactive) | 2.99 | -0.41 (inactive) | 0.413 | -0.266 | 1.11 | -0.0179 |
| COc1ccc(CCNC(=O)[C@@]2(Sc3ccc(C)cc3)CC(=O)N(C(C)C)[C@@H]2c2ccc(CO)cc2I)cc1 | 0.163 | -0.971 (inactive) | -0.693 (inactive) | 0.706 (inactive) | 0.468 | -0.236 (inactive) | -0.183 | -0.778 | -0.343 | -0.189 |
| CCCCCCc1nc(-c2cc(C)c(OC)c(C)c2)cc2c1[Si](C(C)C)(C(C)C)OC2 | 1 | -0.389 (inactive) | -0.114 (inactive) | -0.264 (inactive) | -0.0784 | 0.344 (inactive) | -0.0575 | 0.187 | -0.129 | -0.0828 |
| CC(=O)n1cc(C(O)C2C=CC3C(=O)N(c4ccccc4)C(=O)C3N2Nc2ccc([N+](=O)[O-])cc2)c2ccccc21 (stereo not given) | 1.45 | -0.701 (inactive) | 0.451 (inactive) | 2.05 (inactive) | 3.28 | -0.567 (inactive) | 0.534 | -0.386 | 1.06 | -0.0355 |
| CCCCCCc1nc(-c2ccc(OC)nc2)cc2c1[Si](C(C)C)(C(C)C)O[C@H]2c1ccccc1 | 0.608 | 0.493 (inactive) | 0.993 (inactive) | -0.226 (inactive) | -0.4 | -0.995 (inactive) | -0.203 | 0.75 | 0.783 | -0.0674 |
| COCCOC(=O)N1C(=O)[C@@]2(c3cc(C#Cc4ccc(OC)cc4)ccc31)[C@H](c1ccc(OCCO)cc1)N1[C@H](c3ccccc3)[C@H](c3ccccc3)OC(=O)[C@H]1[C@@H]2C(=O)N1CCN(c2ncccn2)CC1 | 1.55 | 2.92 (inactive) | 2.3 (inactive) | 7.54 (inactive) | 1.55 | 0.468 (inactive) | 0.127 | 1.06 | 1.08 | 0.178 |
| O=C(NCCN1CCOCC1)C1N=C(c2ccc(OCCCO)cc2)N(c2ccccc2)O1 (stereo not given) | 1.54 | -0.101 (inactive) | -0.251 (inactive) | -0.36 (inactive) | 3.22 | 1 (inactive) | 0.443 | 1.19 | 0.0538 | -0.0099 |
| COC(=O)[C@@]1(Cc2ccc(OC)cc2)[C@H]2c3cc(C(=O)N4CCCC4)n(CCN4CNCC4=O)c3C[C@H]2CN1C(=O)c1ccccc1 | -0.871 | 0.503 (inactive) | 0.706 (inactive) | 0.429 (inactive) | 3.77 | -0.977 (inactive) | 1.42 | -0.364 | 0.293 | 1.15 |
| C=CCOC(=O)[C@@H]1[C@H]2C(=O)O[C@H](c3ccccc3)[C@H](c3ccccc3)N2[C@H](c2ccc(OCCOC(=O)[C@@H]3C[C@@H]4C(=O)NCC(=O)N4[C@@H]3c3ccc(O)cc3)cc2)[C@@]12C(=O)Nc1ccc(I)cc12 | 1.55 | 0.218 (inactive) | 0.985 (inactive) | 2.85 (inactive) | 2.54 | 0.5 (inactive) | -0.171 | 1.58 | 0.859 | -0.154 |
| [N-]=[N+]=Nc1ccccc1[C@@H]1OC(c2ccc(OCCCO)cc2)=N[C@]1(CCS(=O)(=O)c1ccccc1)C(N)=O | 1.55 | 0.193 (inactive) | -1.36 (inactive) | 0.199 (inactive) | 3.64 | 0.743 (inactive) | 0.588 | 0.561 | 0.91 | 0.122 |
| COc1ccc(C(O)C2C=CC3C(=O)N(Cc4ccccc4)C(=O)C3N2n2cnnc2)cc1OCc1ccccc1 (stereo not given) | 0.953 | -1.56 (inactive) | 0.0901 (inactive) | -0.62 (inactive) | 2.59 | 1.69 (inactive) | 0.114 | 0.0181 | 0.331 | -0.0512 |
| C=C(CCCC)/C(=C/C[C@@H](OC(=O)c1ccncc1)c1ccc(OCCO)cc1)c1cc(C(=O)OC)ccc1OC | 1.53 | 0.594 (inactive) | 0.199 (inactive) | 0.279 (inactive) | 1.66 | 0.22 (inactive) | -0.166 | 0.874 | 0.975 | -0.12 |
| CC(C)C[C@@H]1NC(=O)[C@@H]2C[C@H](C(=O)NCc3ccc(F)cc3)[C@H](c3cccc(OCCO)c3)N2C1=O | 1.38 | -1.84 (inactive) | -0.161 (inactive) | -0.425 (inactive) | 2.14 | 1.64 (inactive) | -0.0674 | 0.572 | 0.552 | -0.147 |
| O=C(NC1CC1)[C@@H]1c2ccccc2C(=O)N(Cc2ccccc2Cl)[C@H]1c1ccc(CO)cc1 | 1.54 | -2.17 (inactive) | -2.52 (inactive) | -1.66 (inactive) | 2.77 | 4.01 (inactive) | 0.161 | 1.02 | 1.11 | 0.0103 |
